We go through two sequences from paper PMC7862700, “An all-to-all approach to the identification of sequence-specific readers for epigenetic DNA modifications on cytosine”.

What all share (assay): DAPPL (digital affinity profiling via proximity ligation, sequencing); 10 mM Tris-HCl pH 7.5, 50 mM NaCl, 1 mM DTT, 4% glycerol, room temperature, 30 min; GST-TFs on glutathione beads, 16-mer random dsDNA library, 0.1% formaldehyde crosslink after washing; high values mean tight binding
Common to all, as to details: protein: recombinant; tags: N-terminal GST; dsDNA, one strand shown

In one test the target is T1, FLI1 (Homo sapiens, UniProt Q01543 1-452).
T1 sequence: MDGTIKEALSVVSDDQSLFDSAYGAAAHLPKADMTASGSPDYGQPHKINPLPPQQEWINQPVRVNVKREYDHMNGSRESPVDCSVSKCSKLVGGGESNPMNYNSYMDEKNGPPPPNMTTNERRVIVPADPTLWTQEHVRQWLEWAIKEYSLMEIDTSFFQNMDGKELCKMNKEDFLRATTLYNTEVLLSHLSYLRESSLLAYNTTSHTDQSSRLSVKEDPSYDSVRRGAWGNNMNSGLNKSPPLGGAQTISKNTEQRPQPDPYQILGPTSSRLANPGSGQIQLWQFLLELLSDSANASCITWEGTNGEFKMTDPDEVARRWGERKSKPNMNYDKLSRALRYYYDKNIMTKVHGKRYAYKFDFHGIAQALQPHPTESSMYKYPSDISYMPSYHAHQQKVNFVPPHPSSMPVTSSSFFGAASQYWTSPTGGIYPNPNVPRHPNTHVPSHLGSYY
The method in brief: (§1)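 Each value of binding signal is a hexamer's read frequency for a factor divided by the same hexamer's frequency in the tag-only sample. Barcoded, bead-captured GST fusions of human transcription factors made in yeast were pooled with that sample and incubated with 200 nmole of a random double-stranded 16-mer DNA library in Tris/NaCl/DTT/glycerol buffer at room temperature for 30 min. Washing, 0.1% formaldehyde crosslinking, proximity ligation, PCR and Illumina NextSeq500 sequencing followed.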

Another test addresses T2, GABPA (Homo sapiens, UniProt Q06546 1-454).
T2 sequence: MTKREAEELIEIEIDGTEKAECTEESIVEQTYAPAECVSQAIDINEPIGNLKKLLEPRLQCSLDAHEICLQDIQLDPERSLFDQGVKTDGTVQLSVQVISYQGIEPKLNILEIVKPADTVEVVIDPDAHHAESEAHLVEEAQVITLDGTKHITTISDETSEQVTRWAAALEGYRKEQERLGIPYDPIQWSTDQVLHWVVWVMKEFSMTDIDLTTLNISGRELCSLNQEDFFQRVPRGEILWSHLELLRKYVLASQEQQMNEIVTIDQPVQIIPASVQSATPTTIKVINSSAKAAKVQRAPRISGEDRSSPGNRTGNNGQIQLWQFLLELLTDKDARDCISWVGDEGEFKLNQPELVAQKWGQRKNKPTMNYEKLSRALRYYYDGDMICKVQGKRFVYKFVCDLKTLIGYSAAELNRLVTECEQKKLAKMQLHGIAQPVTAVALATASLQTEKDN
The method in brief: as §1

The next test deals with T3, EHF (Homo sapiens, UniProt Q9NZC4 1-300).
T3 sequence: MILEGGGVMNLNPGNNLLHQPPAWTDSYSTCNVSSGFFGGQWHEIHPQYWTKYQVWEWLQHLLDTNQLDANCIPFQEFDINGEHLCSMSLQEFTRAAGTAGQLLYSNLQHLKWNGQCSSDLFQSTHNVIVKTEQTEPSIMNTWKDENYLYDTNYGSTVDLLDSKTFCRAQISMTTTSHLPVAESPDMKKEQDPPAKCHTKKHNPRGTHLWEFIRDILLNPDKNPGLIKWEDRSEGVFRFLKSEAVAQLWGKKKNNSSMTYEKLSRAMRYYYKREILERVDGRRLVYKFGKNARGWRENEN
The method in brief: as §1

A further test addresses T4, ERF (Homo sapiens, UniProt P50548 1-548).
T4 sequence: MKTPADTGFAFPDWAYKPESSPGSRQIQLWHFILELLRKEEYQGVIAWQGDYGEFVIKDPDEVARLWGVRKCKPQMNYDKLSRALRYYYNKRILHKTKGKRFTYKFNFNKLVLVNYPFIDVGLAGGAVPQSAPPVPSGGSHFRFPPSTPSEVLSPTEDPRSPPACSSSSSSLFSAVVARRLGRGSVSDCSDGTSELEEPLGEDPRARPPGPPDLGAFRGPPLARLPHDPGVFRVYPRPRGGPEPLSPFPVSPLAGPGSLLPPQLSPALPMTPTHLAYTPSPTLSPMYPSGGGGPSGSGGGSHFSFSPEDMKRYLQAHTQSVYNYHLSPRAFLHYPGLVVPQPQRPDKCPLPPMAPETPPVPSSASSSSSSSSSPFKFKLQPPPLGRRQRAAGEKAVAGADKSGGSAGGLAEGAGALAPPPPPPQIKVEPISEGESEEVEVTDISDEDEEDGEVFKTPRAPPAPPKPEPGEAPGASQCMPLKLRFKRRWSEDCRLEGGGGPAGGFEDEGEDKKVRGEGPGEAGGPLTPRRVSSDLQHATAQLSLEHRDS
The method in brief:
as §1

The next test addresses T5, ELK1 (Homo sapiens, UniProt P19419 1-428).
T5 sequence: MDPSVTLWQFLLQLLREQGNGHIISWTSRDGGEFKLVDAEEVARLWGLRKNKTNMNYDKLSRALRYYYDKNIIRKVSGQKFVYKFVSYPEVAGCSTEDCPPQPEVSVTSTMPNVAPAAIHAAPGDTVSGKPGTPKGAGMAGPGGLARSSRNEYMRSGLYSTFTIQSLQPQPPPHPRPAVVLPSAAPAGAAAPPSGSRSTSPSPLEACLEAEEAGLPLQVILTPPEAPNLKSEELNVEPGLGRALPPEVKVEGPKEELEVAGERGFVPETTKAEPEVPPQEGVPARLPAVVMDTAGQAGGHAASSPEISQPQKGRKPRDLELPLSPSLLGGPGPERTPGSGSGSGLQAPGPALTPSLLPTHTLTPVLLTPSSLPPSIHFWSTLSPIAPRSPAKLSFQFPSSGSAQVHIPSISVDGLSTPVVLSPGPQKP
In outline: as §1

Another test has as its target T6, ERG (Homo sapiens, UniProt P11308 1-479).
T6 sequence: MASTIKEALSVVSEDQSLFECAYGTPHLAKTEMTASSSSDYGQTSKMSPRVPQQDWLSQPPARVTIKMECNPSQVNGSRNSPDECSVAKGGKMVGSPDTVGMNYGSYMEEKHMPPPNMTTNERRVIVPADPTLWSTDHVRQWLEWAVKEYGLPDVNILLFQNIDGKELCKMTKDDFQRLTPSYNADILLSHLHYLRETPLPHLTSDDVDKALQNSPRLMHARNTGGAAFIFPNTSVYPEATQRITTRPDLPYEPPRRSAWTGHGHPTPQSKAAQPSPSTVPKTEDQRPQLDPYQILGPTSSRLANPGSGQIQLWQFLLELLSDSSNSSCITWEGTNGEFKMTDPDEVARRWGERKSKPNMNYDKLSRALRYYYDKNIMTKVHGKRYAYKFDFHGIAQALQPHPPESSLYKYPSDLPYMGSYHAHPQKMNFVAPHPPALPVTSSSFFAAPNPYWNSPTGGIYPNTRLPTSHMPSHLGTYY
In outline: as §1

In a further test the target is ELF1 (Homo sapiens, UniProt P32519 1-619). In outline:
as §1

The next test deals with SPIB (Homo sapiens, UniProt Q01892 1-262). The method in brief: as §1
SPIB, sequence (Q01892 whole entry): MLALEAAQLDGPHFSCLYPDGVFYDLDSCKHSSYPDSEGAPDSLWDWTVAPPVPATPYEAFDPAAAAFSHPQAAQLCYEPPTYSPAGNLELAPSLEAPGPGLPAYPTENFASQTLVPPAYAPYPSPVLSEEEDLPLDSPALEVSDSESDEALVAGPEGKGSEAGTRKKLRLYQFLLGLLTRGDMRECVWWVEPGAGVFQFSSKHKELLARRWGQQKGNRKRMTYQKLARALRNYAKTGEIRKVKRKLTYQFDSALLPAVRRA
The next test concerns the target T7, SPIC (Homo sapiens, UniProt Q8N5J4 1-248).
T7 sequence: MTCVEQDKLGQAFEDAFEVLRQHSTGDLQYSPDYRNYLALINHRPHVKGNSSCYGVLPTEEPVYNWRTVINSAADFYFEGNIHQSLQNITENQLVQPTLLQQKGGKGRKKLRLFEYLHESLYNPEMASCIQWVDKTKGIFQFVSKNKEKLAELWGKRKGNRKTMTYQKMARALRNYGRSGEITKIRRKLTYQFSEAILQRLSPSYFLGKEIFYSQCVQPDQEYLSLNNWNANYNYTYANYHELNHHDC
In outline: as §1

In the next test the target is T8, ELK4 (Homo sapiens, UniProt P28324-2 1-405).
T8 sequence: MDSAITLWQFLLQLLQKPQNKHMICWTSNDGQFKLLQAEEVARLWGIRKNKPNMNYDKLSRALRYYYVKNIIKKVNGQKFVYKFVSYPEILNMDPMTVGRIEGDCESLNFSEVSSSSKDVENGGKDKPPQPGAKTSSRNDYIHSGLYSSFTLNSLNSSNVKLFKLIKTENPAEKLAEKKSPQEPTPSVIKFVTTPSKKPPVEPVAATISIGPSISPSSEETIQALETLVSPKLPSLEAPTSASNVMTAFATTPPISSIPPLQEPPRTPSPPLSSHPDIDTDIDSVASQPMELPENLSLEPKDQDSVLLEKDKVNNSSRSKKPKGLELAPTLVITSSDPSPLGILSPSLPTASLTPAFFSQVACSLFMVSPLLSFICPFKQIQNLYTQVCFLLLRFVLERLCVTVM
The method in brief: as §1

Another test addresses T9, ETV3L (Homo sapiens, UniProt Q6ZN32 1-361).
T9 sequence: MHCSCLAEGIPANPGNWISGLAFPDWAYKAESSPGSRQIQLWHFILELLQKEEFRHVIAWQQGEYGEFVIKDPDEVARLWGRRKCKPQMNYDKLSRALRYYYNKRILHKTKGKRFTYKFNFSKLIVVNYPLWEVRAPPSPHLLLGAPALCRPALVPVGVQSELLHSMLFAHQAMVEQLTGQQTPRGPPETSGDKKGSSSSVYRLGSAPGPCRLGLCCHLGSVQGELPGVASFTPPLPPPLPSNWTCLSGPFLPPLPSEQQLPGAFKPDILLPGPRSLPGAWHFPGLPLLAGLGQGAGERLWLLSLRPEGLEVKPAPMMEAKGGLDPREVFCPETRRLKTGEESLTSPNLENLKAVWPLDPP
The method in brief: as §1

For the next test, the target named is T10, ETS2 (Homo sapiens, UniProt P15036 1-469).
T10 sequence: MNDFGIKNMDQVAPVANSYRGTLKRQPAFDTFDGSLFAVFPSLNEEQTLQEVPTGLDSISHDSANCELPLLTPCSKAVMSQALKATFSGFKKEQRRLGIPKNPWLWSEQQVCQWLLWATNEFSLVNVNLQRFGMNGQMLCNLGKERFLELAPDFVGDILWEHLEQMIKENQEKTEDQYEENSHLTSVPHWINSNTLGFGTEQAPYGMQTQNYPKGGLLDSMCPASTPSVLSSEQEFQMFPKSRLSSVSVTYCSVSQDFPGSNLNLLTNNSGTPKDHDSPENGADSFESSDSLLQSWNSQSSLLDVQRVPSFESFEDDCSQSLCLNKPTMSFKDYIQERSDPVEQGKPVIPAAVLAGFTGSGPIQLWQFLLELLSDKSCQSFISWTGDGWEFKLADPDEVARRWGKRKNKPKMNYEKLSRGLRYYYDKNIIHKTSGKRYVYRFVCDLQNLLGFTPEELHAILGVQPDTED
The method in brief: as §1

For another test, the target named is T11, ETV7 (Homo sapiens, UniProt Q9Y603 1-341).
T11 sequence: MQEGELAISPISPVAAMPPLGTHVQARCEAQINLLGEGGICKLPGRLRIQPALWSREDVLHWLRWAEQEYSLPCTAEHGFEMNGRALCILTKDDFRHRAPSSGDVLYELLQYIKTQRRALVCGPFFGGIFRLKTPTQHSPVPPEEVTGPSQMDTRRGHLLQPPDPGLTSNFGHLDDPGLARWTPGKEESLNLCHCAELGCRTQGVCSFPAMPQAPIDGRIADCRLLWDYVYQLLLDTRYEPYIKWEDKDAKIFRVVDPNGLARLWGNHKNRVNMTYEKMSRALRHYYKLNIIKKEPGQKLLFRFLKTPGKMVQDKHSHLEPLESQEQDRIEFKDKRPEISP
In outline:
as §1

For the next test, the target named is ETV6 (Homo sapiens, UniProt P41212 1-452). The method in brief:
as §1

ELF1, sequence (P32519 whole entry): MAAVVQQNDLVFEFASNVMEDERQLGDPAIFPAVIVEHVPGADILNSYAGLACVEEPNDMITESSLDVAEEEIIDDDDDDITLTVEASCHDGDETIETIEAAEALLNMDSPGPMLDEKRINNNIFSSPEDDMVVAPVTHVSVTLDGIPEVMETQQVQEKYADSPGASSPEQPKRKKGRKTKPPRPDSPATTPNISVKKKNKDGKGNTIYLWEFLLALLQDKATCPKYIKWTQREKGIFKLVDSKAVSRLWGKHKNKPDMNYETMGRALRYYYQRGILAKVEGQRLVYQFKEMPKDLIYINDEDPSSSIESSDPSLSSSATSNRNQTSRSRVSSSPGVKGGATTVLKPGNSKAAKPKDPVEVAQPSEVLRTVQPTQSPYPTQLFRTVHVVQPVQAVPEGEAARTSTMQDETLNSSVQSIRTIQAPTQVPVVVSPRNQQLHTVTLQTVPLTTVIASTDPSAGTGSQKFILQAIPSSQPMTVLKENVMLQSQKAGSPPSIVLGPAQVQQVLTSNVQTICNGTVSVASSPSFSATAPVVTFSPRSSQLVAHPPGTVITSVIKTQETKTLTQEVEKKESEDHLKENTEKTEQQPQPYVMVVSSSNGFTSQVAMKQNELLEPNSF
ETV6, sequence (P41212 whole entry): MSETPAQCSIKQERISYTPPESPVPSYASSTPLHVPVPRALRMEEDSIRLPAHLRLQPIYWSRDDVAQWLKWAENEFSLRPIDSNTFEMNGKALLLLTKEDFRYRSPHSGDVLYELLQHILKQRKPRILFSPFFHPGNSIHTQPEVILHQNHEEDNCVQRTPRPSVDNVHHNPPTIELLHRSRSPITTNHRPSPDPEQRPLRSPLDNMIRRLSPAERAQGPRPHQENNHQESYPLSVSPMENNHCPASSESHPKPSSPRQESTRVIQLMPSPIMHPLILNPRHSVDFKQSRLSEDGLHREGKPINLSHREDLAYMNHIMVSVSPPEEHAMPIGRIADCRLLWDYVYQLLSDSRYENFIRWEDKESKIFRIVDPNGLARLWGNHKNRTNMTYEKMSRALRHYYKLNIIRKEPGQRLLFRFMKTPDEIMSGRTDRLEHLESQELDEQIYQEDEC

For the sequence CATTGG, the binding signal with FLI1 is 1.05 fold enrichment (6-mer frequency, TF over GST control); with GABPA it was 1 fold enrichment (6-mer frequency, TF over GST control); in the test with EHF, 1 fold enrichment (6-mer frequency, TF over GST control); with ERF it was 1.05 fold enrichment (6-mer frequency, TF over GST control).

In the case of CACTAG, the binding signal in the test with ELK1 was 1.04 fold enrichment (6-mer frequency, TF over GST control); with GABPA it was 1.02 fold enrichment (6-mer frequency, TF over GST control); with ERG it was 1.04 fold enrichment (6-mer frequency, TF over GST control); with ELF1, 1.09 fold enrichment (6-mer frequency, TF over GST control); with SPIB, 1 fold enrichment (6-mer frequency, TF over GST control); with SPIC, 1.05 fold enrichment (6-mer frequency, TF over GST control). In addition, the binding signal is 1.06 fold enrichment (6-mer frequency, TF over GST control) with ELK4; 1.03 fold enrichment (6-mer frequency, TF over GST control) with ETV3L; 1.01 fold enrichment (6-mer frequency, TF over GST control) with ETS2; 1.01 fold enrichment (6-mer frequency, TF over GST control) with ETV7; 1.01 fold enrichment (6-mer frequency, TF over GST control) with ETV6.
